# From PMC5515408, “Sequence-specific DNA binding by MYC/MAX to low-affinity non-E-box motifs”
# The full ranking holds about 4,500 sequences; the median of “log2 normalized fluorescence” is about -0.34, and the highest 2% start at about 3.3. The list comes from a sample in which the highest values are over-represented; it also holds similar and randomly drawn sequences.
# Biological target: MAX:MAX (p21) (human, UniProt P61244-2 1-151)
# Assay: protein-binding microarray (anti-MAX antibody); PBM: 15 mM Tris-HCl pH 7.5, 100 mM KCl, 0.075% NP40, 7.5 mM beta-mercaptoethanol, 375 ng/ul BSA, 8 ng/ul poly(dA-dT):(dA-dT), 550 ng complex, 60 min, room tempe; high values mean tight binding
# Details: protein: recombinant; tags: 6xHis; chain copies: 2; label: 3' end of printed strand (linker) attached to glass slide; dsDNA, one strand shown
# Summary of the method: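 Recombinant His-tagged human MYC:MAX or MAX:MAX dimers (550 ng, expressed in E. coli) were incubated for 60 min at room temperature in Tris-KCl buffer, pH 7.5, with NP40, BSA and poly(dA-dT) competitor. The custom Agilent glass array held ~5000 unique 12-nt sequences, each spotted in triplicate and made double-stranded by primer extension. Bound protein was detected with anti-MAX and secondary antibodies and scanned at 543 nm. Binding is reported as log2 normalized fluorescence.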
# MAX:MAX (p21), sequence (P61244 other isoform, or with tags, fused parts or gaps): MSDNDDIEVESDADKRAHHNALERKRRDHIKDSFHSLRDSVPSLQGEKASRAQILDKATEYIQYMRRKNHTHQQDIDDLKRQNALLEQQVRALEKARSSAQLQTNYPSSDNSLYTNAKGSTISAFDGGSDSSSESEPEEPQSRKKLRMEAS
row,Sequence,binding signal
1,CCGGCTGAAGCCCGGTATTAATAGCTAAGATTACTATATCGACG,-0.644 log2 normalized fluorescence
2,CCGGCCCCCACGTGGTATTAATAGCTAAGATTACTATATCGACG,3.4 log2 normalized fluorescence
3,CCGGCTGACACGTAGCATTAATAGCTAAGATTACTATATCGACG,1.7 log2 normalized fluorescence
4,CCGGCTGAGGTGGTGTATTAATAGCTAAGATTACTATATCGACG,-0.0636 log2 normalized fluorescence
5,CCGGCTGAAGCGGTGTATTAATAGCTAAGATTACTATATCGACG,-0.554 log2 normalized fluorescence
6,CCGGCTGAGACGTGGGATTAATAGCTAAGATTACTATATCGACG,0.979 log2 normalized fluorescence
7,CCGGCTGCCACGTGGTATTAATAGCTAAGATTACTATATCGACG,3.42 log2 normalized fluorescence
8,CCGGCTGATTGCGAGTATTAATAGCTAAGATTACTATATCGACG,-0.512 log2 normalized fluorescence
9,CCGGCCGACACCTGTTATTAATAGCTAAGATTACTATATCGACG,2.63 log2 normalized fluorescence
10,CCGGCTGACACGTGTAGTTAATAGCTAAGATTACTATATCGACG,3.17 log2 normalized fluorescence
11,CCGGCTGAATAAGCGTATTAATAGCTAAGATTACTATATCGACG,-0.651 log2 normalized fluorescence
12,CCGGCTGACTGTACGTATTAATAGCTAAGATTACTATATCGACG,-0.112 log2 normalized fluorescence
13,CCGGCTGAAACGTGGAATTAATAGCTAAGATTACTATATCGACG,2.54 log2 normalized fluorescence
14,CCGGCTAACACGCGGTATTAATAGCTAAGATTACTATATCGACG,3.35 log2 normalized fluorescence
15,CCGGCGGCCACGTGGTATTAATAGCTAAGATTACTATATCGACG,3.16 log2 normalized fluorescence
16,CCGGCACACACGTGGTATTAATAGCTAAGATTACTATATCGACG,3.32 log2 normalized fluorescence
17,CCGGCTGACAAGCAGTATTAATAGCTAAGATTACTATATCGACG,-0.299 log2 normalized fluorescence
18,CCGGCTGACCGCGCGTATTAATAGCTAAGATTACTATATCGACG,1.24 log2 normalized fluorescence
19,CCGGCGGGCACGTGGTATTAATAGCTAAGATTACTATATCGACG,3.35 log2 normalized fluorescence
20,CCGGCTGAACTCATGTATTAATAGCTAAGATTACTATATCGACG,1.71 log2 normalized fluorescence
21,CCGGCTGACACGTGAGATTAATAGCTAAGATTACTATATCGACG,3.29 log2 normalized fluorescence
22,CCGGCTGACACGTGGAATTAATAGCTAAGATTACTATATCGACG,3.16 log2 normalized fluorescence

row,Sequence,binding signal
1,CCGGCGGACCCGTGGTATTAATAGCTAAGATTACTATATCGACG,2.46 log2 normalized fluorescence
2,CCGGCCGACACGTCGTATTAATAGCTAAGATTACTATATCGACG,2.07 log2 normalized fluorescence
3,CCGGCTGACCCATGGTATTAATAGCTAAGATTACTATATCGACG,2.08 log2 normalized fluorescence
4,CCGGCAGGCACGTGGTATTAATAGCTAAGATTACTATATCGACG,3.21 log2 normalized fluorescence
5,CCGGCTGACTCACTGTATTAATAGCTAAGATTACTATATCGACG,-0.209 log2 normalized fluorescence
6,CCGGCTGCCACGTGTTATTAATAGCTAAGATTACTATATCGACG,3.28 log2 normalized fluorescence
7,CCGGCCGGCACGTGGTGTTAATAGCTAAGATTACTATATCGACG,3.21 log2 normalized fluorescence
8,CCGGCCCGCACGTGGTATTAATAGCTAAGATTACTATATCGACG,3.03 log2 normalized fluorescence
9,CCGGCTGACACACGGTCTTAATAGCTAAGATTACTATATCGACG,1.84 log2 normalized fluorescence
10,CCGGCTGAACGCCTGTATTAATAGCTAAGATTACTATATCGACG,0.727 log2 normalized fluorescence
11,CCGGCTGAGCAGGAGTATTAATAGCTAAGATTACTATATCGACG,-0.201 log2 normalized fluorescence
12,CCGGCTGAGGCGGTGTATTAATAGCTAAGATTACTATATCGACG,-0.63 log2 normalized fluorescence
13,CCGGCTGACCGTGTGTATTAATAGCTAAGATTACTATATCGACG,1.49 log2 normalized fluorescence
14,CCGGCCTACACGTGGTATTAATAGCTAAGATTACTATATCGACG,3.31 log2 normalized fluorescence
15,CCGGCTTACACGTGGAATTAATAGCTAAGATTACTATATCGACG,3.37 log2 normalized fluorescence
16,CCGGCTGACACGTGGTCTTAATAGCTAAGATTACTATATCGACG,3.21 log2 normalized fluorescence
17,CCGGCTAACACGTTGTATTAATAGCTAAGATTACTATATCGACG,3.12 log2 normalized fluorescence
18,CCGGCTGATGCCCTGTATTAATAGCTAAGATTACTATATCGACG,-0.309 log2 normalized fluorescence
19,CCGGCTGACATAGCGTATTAATAGCTAAGATTACTATATCGACG,-0.366 log2 normalized fluorescence
20,CCGGCTGAAGAGTGGTATTAATAGCTAAGATTACTATATCGACG,0.0783 log2 normalized fluorescence
21,CCGGCTGAGGGTGCGTATTAATAGCTAAGATTACTATATCGACG,0.326 log2 normalized fluorescence
22,CCGGCTGAGTGGCTGTATTAATAGCTAAGATTACTATATCGACG,0.1 log2 normalized fluorescence

row,Sequence,binding signal
1,CCGGCTGAGCAGGGGTATTAATAGCTAAGATTACTATATCGACG,0.451 log2 normalized fluorescence
2,CCGGCTCGCACGTGGAATTAATAGCTAAGATTACTATATCGACG,3.31 log2 normalized fluorescence
3,CCGGCTGAGACGCCGTATTAATAGCTAAGATTACTATATCGACG,-0.749 log2 normalized fluorescence
4,CCGGCTGATTCAAGGTATTAATAGCTAAGATTACTATATCGACG,-0.736 log2 normalized fluorescence
5,CCGGCTGACCCGTGGTATTAATAGCTAAGATTACTATATCGACG,2.38 log2 normalized fluorescence
6,CCGGCTGGCACCTGGTATTAATAGCTAAGATTACTATATCGACG,1.88 log2 normalized fluorescence
7,CCGGCTGACACGTGGCGTTAATAGCTAAGATTACTATATCGACG,3.2 log2 normalized fluorescence
8,CCGGCTGACACGTGGGATTAATAGCTAAGATTACTATATCGACG,3.16 log2 normalized fluorescence
9,CCGGCTGACACGTGTTCTTAATAGCTAAGATTACTATATCGACG,3.35 log2 normalized fluorescence
10,CCGGCTGACACGTGTAATTAATAGCTAAGATTACTATATCGACG,3.24 log2 normalized fluorescence
11,CCGGCTTACACGTGGGATTAATAGCTAAGATTACTATATCGACG,3.12 log2 normalized fluorescence
12,CCGGCCGCGACGTGGTATTAATAGCTAAGATTACTATATCGACG,2.79 log2 normalized fluorescence
13,CCGGCTGACACGGTATATTAATAGCTAAGATTACTATATCGACG,1.17 log2 normalized fluorescence
14,CCGGCCCGCCAAAGCATTTAATAGCTAAGATTACTATATCGACG,0.154 log2 normalized fluorescence
15,CCGGCTGATCATATGTATTAATAGCTAAGATTACTATATCGACG,1.98 log2 normalized fluorescence
16,CCGGCTGACGTATCGTATTAATAGCTAAGATTACTATATCGACG,-0.167 log2 normalized fluorescence
17,CCGGCTGAACAAAGGTATTAATAGCTAAGATTACTATATCGACG,-0.6 log2 normalized fluorescence
18,CCGGCTGACACGTGCTATTAATAGCTAAGATTACTATATCGACG,3.17 log2 normalized fluorescence
19,CCGGCTGATAAGTGGTATTAATAGCTAAGATTACTATATCGACG,-0.651 log2 normalized fluorescence
20,CCGGCTGACCGCGAGTATTAATAGCTAAGATTACTATATCGACG,1.06 log2 normalized fluorescence
21,CCGGCTGCCACGCGGAATTAATAGCTAAGATTACTATATCGACG,3.15 log2 normalized fluorescence
22,CCGGCTGACTAGGCGTATTAATAGCTAAGATTACTATATCGACG,-0.638 log2 normalized fluorescence

row,Sequence,binding signal
1,CCGGCTGAAAAACCGTATTAATAGCTAAGATTACTATATCGACG,-0.672 log2 normalized fluorescence
2,CCGGCTGTCACGTGATATTAATAGCTAAGATTACTATATCGACG,3.2 log2 normalized fluorescence
3,CCGGCTGATGCAGCGTATTAATAGCTAAGATTACTATATCGACG,-0.0989 log2 normalized fluorescence
4,CCGGCTGACACGTGCCTTTAATAGCTAAGATTACTATATCGACG,3.18 log2 normalized fluorescence
5,CCGGCAGAAACGTGTTATTAATAGCTAAGATTACTATATCGACG,2.96 log2 normalized fluorescence
6,CCGGCTGACACGTAGAGTTAATAGCTAAGATTACTATATCGACG,0.996 log2 normalized fluorescence
7,CCGGCTGACATGTGGCCTTAATAGCTAAGATTACTATATCGACG,2.99 log2 normalized fluorescence
8,CCGGCTGACACGTGCTTTTAATAGCTAAGATTACTATATCGACG,3.34 log2 normalized fluorescence
9,CCGGCCGACCCGTGGTTTTAATAGCTAAGATTACTATATCGACG,2.34 log2 normalized fluorescence
10,CCGGCTGGTACGTGGTCTTAATAGCTAAGATTACTATATCGACG,1.03 log2 normalized fluorescence
11,CCGGCTGAGGGAGCGTATTAATAGCTAAGATTACTATATCGACG,-0.434 log2 normalized fluorescence
12,CCGGCTGAGCACAAGTATTAATAGCTAAGATTACTATATCGACG,0.993 log2 normalized fluorescence
13,CCGGCTGAGTGTCGGTATTAATAGCTAAGATTACTATATCGACG,-0.348 log2 normalized fluorescence
14,CCGGCTGACATGTGGTTTTAATAGCTAAGATTACTATATCGACG,2.98 log2 normalized fluorescence
15,CCGGCTAATACGTGGTATTAATAGCTAAGATTACTATATCGACG,1.49 log2 normalized fluorescence
16,CCGGCTCATACGTGGAATTAATAGCTAAGATTACTATATCGACG,1.28 log2 normalized fluorescence
17,CCGGCTGACGGTTCGTATTAATAGCTAAGATTACTATATCGACG,-0.498 log2 normalized fluorescence
18,CCGGCTGATTCTCAGTATTAATAGCTAAGATTACTATATCGACG,-0.684 log2 normalized fluorescence
19,CCGGCTGAAGGCACGTATTAATAGCTAAGATTACTATATCGACG,0.169 log2 normalized fluorescence
20,CCGGCTCCCACGTGGTATTAATAGCTAAGATTACTATATCGACG,3.4 log2 normalized fluorescence
21,CCGGCCGACACGTGGGCTTAATAGCTAAGATTACTATATCGACG,3.29 log2 normalized fluorescence
22,CCGGCTGAGTTGAGGTATTAATAGCTAAGATTACTATATCGACG,-0.631 log2 normalized fluorescence

row,Sequence,binding signal
1,CCGGCACGCACGTGGTATTAATAGCTAAGATTACTATATCGACG,3.29 log2 normalized fluorescence
2,CCGGCCCTCACGTGGTATTAATAGCTAAGATTACTATATCGACG,3.26 log2 normalized fluorescence
3,CCGGCTGACCTGATGTATTAATAGCTAAGATTACTATATCGACG,0.381 log2 normalized fluorescence
4,CCGGCGTACACGTGGTCTTAATAGCTAAGATTACTATATCGACG,3.35 log2 normalized fluorescence
5,CCGGCGTACACGTGGTATTAATAGCTAAGATTACTATATCGACG,3.3 log2 normalized fluorescence
6,CCGGCTCACACGTGGGCTTAATAGCTAAGATTACTATATCGACG,3.27 log2 normalized fluorescence
7,CCGGCGATCACGTGGTATTAATAGCTAAGATTACTATATCGACG,3.19 log2 normalized fluorescence
8,CCGGCTGACACGTGGGGTTAATAGCTAAGATTACTATATCGACG,3.36 log2 normalized fluorescence
9,CCGGCTGAGGCGCAGTATTAATAGCTAAGATTACTATATCGACG,-0.509 log2 normalized fluorescence
10,CCGGCCGCCACGTAGTATTAATAGCTAAGATTACTATATCGACG,1.58 log2 normalized fluorescence
11,CCGGCATACACTTGGTATTAATAGCTAAGATTACTATATCGACG,1.54 log2 normalized fluorescence
12,CCGGCTGACATACAGTATTAATAGCTAAGATTACTATATCGACG,0.345 log2 normalized fluorescence
13,CCGGCTGACAATGGGTATTAATAGCTAAGATTACTATATCGACG,0.0164 log2 normalized fluorescence
14,CCGGCAGACACGTGATCTTAATAGCTAAGATTACTATATCGACG,3.05 log2 normalized fluorescence
15,CCGGCTGACACGTGGTTTTAATAGCTAAGATTACTATATCGACG,3.37 log2 normalized fluorescence
16,CCGGCTGAGGCGTCGTATTAATAGCTAAGATTACTATATCGACG,-0.641 log2 normalized fluorescence
17,CCGGCTGACACGTGCTGTTAATAGCTAAGATTACTATATCGACG,3 log2 normalized fluorescence
18,CCGGCTGAGGAGGCGTATTAATAGCTAAGATTACTATATCGACG,-0.734 log2 normalized fluorescence
